The values below come from the supplement of paper PMC10338343.

± gives the standard deviation.

Assay [1] deals with MILI (PIWIL2) piRISC loaded with L1MC piRNA (26 nt). Put plainly: pre-steady-state target cleavage rate (min^-1); guide: L1MC piRNA 5'p-UAACUAAAUACUAUGCAAGCUGUAGG; higher = faster piRNA-guided slicing of the target. The procedure, abridged: (§1)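 Active affinity-purified piRISC (1 nM) loaded with one synthetic guide was mixed with a transcribed, DNA-blocked target RNA library (0.1 nM), with or without 500 nM GTSF1 partner protein, in HEPES–potassium acetate buffer at 33 °C for 0–8 or 0–960 min. Uncleaved targets were sequenced, normalised to depth and to weakly complementary targets, and pooled across three trials, with k3 capped at 0.0001 min^-1. The pre-steady-state cleavage rate was determined with a burst-and-steady-state fit.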

The subject of assay [2] is EfPiwi piRISC loaded with L1MC piRNA (26 nt). Put plainly: pre-steady-state target cleavage rate (min^-1); auxiliary factor: 500 nM Ephydatia muelleri Gtsf1; guide: L1MC piRNA 5'p-UAACUAAAUACUAUGCAAGCUGUAGG; MIWI and MILI are mouse PIWI proteins and EfPiwi is from a freshwater sponge; tags in brackets are library labels; higher = faster piRNA-guided slicing of the target. The procedure, abridged:
as §1

Where [3] appears, read: auxiliary factor: 500 nM mouse GTSF1.
Setting [4] is: auxiliary factor: none (no GTSF1).

Consider UCCUGCUCAGCUUGCAUAGUAUUUAGUUA, for which the “pre-steady-state target cleavage rate” value was 0.278 ± 0.014 in assay [1] (setting [3]), 0.00716 ± 0.0018 in assay [1] (setting [4]) and 0.065 ± 0.015 in assay [2].

On to UCCUGCUACAGAUUGCAUAGUAUUUAGUUA, for which the results for the “pre-steady-state target cleavage rate” value in assay [1] (setting [3]), in assay [1] (setting [4]) and in assay [2] were 0.299 ± 0.015, 0.0107 ± 0.0034 and 0.0138 ± 0.0034, respectively.

With UCCUGCUUCAGCUAGCAUAGUAUUUAGUUA, the figures for the “pre-steady-state target cleavage rate” value in assay [1] (setting [3]), in assay [1] (setting [4]) and in assay [2] were 0.322 ± 0.02, 0.00715 ± 0.0018 and 0.0566 ± 0.015, respectively.

For the sequence UCCUGGAUGUCGAUUGCAUAGUAUUUAGUUA, the “pre-steady-state target cleavage rate” value was found to be 0.09 ± 0.012 in assay [1] (setting [3]), 0.00748 ± 0.0024 in assay [1] (setting [4]) and 0.00712 ± 0.0027 in assay [2].

UCCUGGAACAGACUUGCAUAGUAUUUAGUUA: the “pre-steady-state target cleavage rate” value is 0.217 ± 0.014 in assay [1] (setting [3]), 0.00682 ± 0.0024 in assay [1] (setting [4]) and 0.0135 ± 0.0042 in assay [2].

For UCCUCCUACAGCUUGCAUAGUACUUUAGUUA, the “pre-steady-state target cleavage rate” value came to 0.216 ± 0.017 in assay [1] (setting [3]), 0.00628 ± 0.0027 in assay [1] (setting [4]) and 0.0115 ± 0.0051 in assay [2].

For the sequence UCCUGGAUGUGAUUGCAUAGUAUUUAGUUA, the “pre-steady-state target cleavage rate” value in assay [1] (setting [3]) stood at 0.115 ± 0.015; in assay [1] (setting [4]), 0.00851 ± 0.0026; in assay [2] it was 0.00623 ± 0.0031.

For UCCUGGAUGUGCUUGCAUAGUACUUUAGUUA, the figures for the “pre-steady-state target cleavage rate” value in assay [1] (setting [3]), in assay [1] (setting [4]) and in assay [2] were 0.0231 ± 0.0092, 0.00627 ± 0.0028 and 0.0126 ± 0.0061, respectively.

In the case of UCCUGGUGACAGCUUGCAUAGUAUUUAGUUA, the “pre-steady-state target cleavage rate” value in assay [1] (setting [3]) was determined as 0.507 ± 0.044; in assay [1] (setting [4]), 0.0285 ± 0.0085; in assay [2] it was 0.0328 ± 0.01.

Consider UCCUGCAACAGCUUGCAUAGUUUUUAGUUA, for which the entries for the “pre-steady-state target cleavage rate” value in assay [1] (setting [3]), in assay [1] (setting [4]) and in assay [2] were 0.0613 ± 0.0099, 0.00354 ± 0.0029 and 0.00727 ± 0.0019, respectively.

Take UCCUGCUAGAGCUUGGAUAGUAUUUAGUUA: the “pre-steady-state target cleavage rate” value in assay [1] (setting [3]) was found to be 0.178 ± 0.014; in assay [1] (setting [4]), 0.0074 ± 0.0021; in assay [2] it was 0.00499 ± 0.0016.

Consider UCCUGCUACAGGUUGCAUAGUAUUUUGUUA, for which the entries for the “pre-steady-state target cleavage rate” value in assay [1] (setting [3]), in assay [1] (setting [4]) and in assay [2] were 0.165 ± 0.028, 0.00477 ± 0.0031 and 0.0057 ± 0.0026, respectively.

On to UCCUGGAACAGCUUGCAUAGUUUUUAGUUA, for which the “pre-steady-state target cleavage rate” value in assay [1] (setting [3]) was 0.0586 ± 0.01; in assay [1] (setting [4]) it was 0.00493 ± 0.0022; in assay [2] it was 0.00683 ± 0.0019.

For UCCUGGAUGUGCUUGCAAAGUAUUUAGUUA, the “pre-steady-state target cleavage rate” value in assay [1] (setting [3]) was 0.0492 ± 0.011; in assay [1] (setting [4]), 0.00756 ± 0.0024; in assay [2] it was 0.00905 ± 0.0036.

Take UCCUGGAACAGCUUCGCAUAGUAUUUAGUUA: the “pre-steady-state target cleavage rate” value was 0.237 ± 0.016 in assay [1] (setting [3]), 0.00647 ± 0.0022 in assay [1] (setting [4]) and 0.0367 ± 0.008 in assay [2].

Consider UCCUGCUACAGCUUCCUUAGUAUUUAGUUA, for which the “pre-steady-state target cleavage rate” value in assay [1] (setting [3]) was 0.251 ± 0.025; in assay [1] (setting [4]) it was 0.00547 ± 0.0019; in assay [2] it was 0.00425 ± 0.0019.

As for UCCUCCUACAGCUUGCAUAGUAUUUUAGUUA, the “pre-steady-state target cleavage rate” value in assay [1] (setting [3]) was 0.273 ± 0.019; in assay [1] (setting [4]), 0.0124 ± 0.0038; in assay [2], 0.0456 ± 0.014.

Regarding UCCUGGUACACUUGCAUAGUAUUUAGUUA, the entries for the “pre-steady-state target cleavage rate” value in assay [1] (setting [3]), in assay [1] (setting [4]) and in assay [2] were 0.188 ± 0.024, 0.00665 ± 0.0026 and 0.00407 ± 0.0024, respectively.

For the sequence UCCUGGUACAGGUUGCUUAGUAUUUAGUUA, the “pre-steady-state target cleavage rate” value worked out at 0.328 ± 0.022 in assay [1] (setting [3]), 0.0176 ± 0.0042 in assay [1] (setting [4]) and 0.00576 ± 0.003 in assay [2].
